# Results from ChEMBL document CHEMBL3988442, “University of Dundee, Small-Polar-MMV Screening Library” (2021).
# The whole screen tested about 48,000 compounds, of which about 13,000 (27%) showed an effect of 50% or more. This is one part of the list.
# System: Wolbachia pipientis
# Test: Anti-Wolbachia Cell-Based Screen
# Assay type: functional
# Parameters: scale not given: in the data most compounds retested in dose-response had high values
# Details: 5 µM
row,Compound,Percent Effect
1,CC(=O)N(Cc1noc(C2CC2)n1)C1CCN(Cc2cc(C)on2)C1 (stereo not drawn),124.1%
2,Cc1cc(CC(=O)NC(C)c2ccc(OCC3CC3)c(F)c2)n[nH]1 (stereo not drawn),-4.858%
3,CN(C)S(=O)(=O)c1ccc(CN2CCC(c3ccccc3)C2)o1 (stereo not drawn),-9.641%
4,O=C(CN1CCCS(=O)(=O)CC1)NCc1ccccc1F,-8.655%
5,CCn1cc(C#N)c(=O)c2cc(Br)ccc21,-20.97%
6,Cc1noc(CNC(=O)NCCOc2ccc(Cl)cc2)n1,-1.273%
7,CN1CCC(c2cccc(C(=O)N(C)C)n2)CC1,118.3%
8,c1ccc(CN2C[C@@H]3CC[C@H](C2)N(Cc2nnc(C4CC4)o2)C3)cc1,-6.562%
9,Cc1nonc1CN(C)Cc1nc(-c2ccccc2Cl)oc1C,-14.91%
10,O=C1OC2(CCN(C3CCCOC3)CC2)CN1CCc1ccccc1 (stereo not drawn),0.1893%
11,CCN(c1ccc(C(=O)Nc2c(C)nn(C(C)C)c2C)cc1)C(C)C,-6.116%
12,COCCN1CCC(c2nc3c([nH]2)CC(C)(C)CNC3=O)C1 (stereo not drawn),-9.937%
13,O=C(NC[C@H]1OC[C@@H](NCc2ccc(F)cc2)[C@@H]1O)c1ccncc1,-2.517%
14,Cc1nnc([C@]23COC[C@H]2CN(Cc2cccs2)C3)o1.O=C(O)C(F)(F)F,0.3646%
15,COCCn1cc(NCc2c[nH]nc2C(C)(C)C)cn1,0.5813%
16,Cc1nn(CC(C)C)c(N(C)C)c1CNCc1cccnc1N(C)C,-5.662%
17,Cc1cc(C2CCN(C(=O)c3cnn(C)c3)CC2)ccn1,94.31%
18,O=C1CCC2(CCN(c3cccc(C(F)(F)F)n3)CC2)CN1CCO,4.395%
19,Clc1ccc(C2(NCc3noc(C4CC4)n3)CCOCC2)cc1,-0.4021%
20,Cc1nccn1CCCC(=O)Nc1nc(C(C)C)nn1C,-14.12%
21,CC(=O)N1CCC(N2CCOC(CC3CCCCC3)C2)CC1 (stereo not drawn),-12.42%
22,Cc1nc(CN2CCC3(CCN(Cc4nccn4C)CC3)C2=O)cs1.O=C(O)C(F)(F)F.O=C(O)C(F)(F)F,106%
23,c1coc(-c2nc(CN3CCOC(Cn4cccn4)C3)cs2)c1 (stereo not drawn),16.31%
24,Cc1c(-c2nnc(SCC(=O)O)n2C(C)c2ccccc2)cnn1C (stereo not drawn),8.856%
25,COc1ccc(CN2CCc3ncnc(C4CC4)c3CC2)cc1.O=C(O)C(F)(F)F,110.6%

row,Compound,Percent Effect
1,CC(C)CN1CCC(NC(=O)c2ccc(F)cc2I)CC1,2.48%
2,CCSc1ccccc1C(=O)N1CCC(S(=O)(=O)c2nncn2C)CC1,-2.113%
3,CCOC(=O)N1CCC2(CCCN(C3CCOCC3)C2=O)C1 (stereo not drawn),112%
4,CCN(CCn1cccn1)Cc1nc(-c2ccoc2)oc1C,-32.03%
5,Cn1ccnc1CN1CCCC(Cc2ccnc3ccncc23)CC1.O=CO (stereo not drawn),122.1%
6,Cc1cnc(Cn2cc(-c3cccc(C(C)N(C)C)c3)nn2)cn1 (stereo not drawn),-24.3%
7,N#Cc1ccc(C(=O)N2CCC(c3ncc[nH]3)CC2)cn1,118.6%
8,CCn1ccc2ccnc(CC3CN(C(=O)c4ccc(F)cc4)C3)c21,128.6%
9,CCc1nc(C2CCCN2CC(=O)Nc2nncs2)no1 (stereo not drawn),-0.024%
10,O=C(Nc1cccnc1)N1CCC(n2ccc(C(F)(F)F)n2)CC1,-10.86%
11,O=c1[nH]c(CN(Cc2ccco2)C2CCCC2)nc2ccccc12,5.367%
12,COCc1nn(C(C)C)c2c1CCN(Cc1ccc(C)s1)C2.O=C(O)C(F)(F)F,2.652%
13,O=C(NC1CCNCC1)C1(N2CCCCC2)Cc2ccccc2C1,123.6%
14,Cc1nn(C)c(Cl)c1C1CCCN1C(=O)CCNc1ncccn1 (stereo not drawn),95.62%
15,COc1cccn(CC(=O)N(C)CCOc2cc(C)cc(C)c2)c1=O,-7.697%
16,Cc1cc(C2CCC2)nc(N2CCC3(CC2)OCCCC3O)n1 (stereo not drawn),-2.811%
17,CCOc1cc(NC(=O)NCCn2cnnc2CC)ccc1C,-0.5638%
18,Clc1cc(N2CCC(N3CCCC3)CC2)nc2[nH]ccc12,113%
19,CC[C@@H](C)[C@@H](N)C(=O)Nc1cccc(-c2cnc(NCCO)nc2)c1,122.5%
20,N#Cc1cccc(N2CCC(CO)(CCCc3ccccc3)CC2)n1,-12.61%
21,O=C(CCO)N1CC2(CCN(c3ccccc3)C2)C1,3.033%
22,N#Cc1ccsc1NC(=O)CN1CCn2c(nnc2C2CC2)C1,118.5%
23,O=C(Cn1ccc2c(Cl)cccc21)Nc1nc[nH]n1,213.7%
24,Cc1nc(C)c(C)c(NCCSCc2[nH]cnc2C)n1,-16.36%
25,c1cc(CNCc2ccnc(N3CCCCC3)c2)c2c(c1)OCCCO2,-27.55%

row,Compound,Percent Effect
1,CC(C)c1nn(CC(=O)N2CCCC2)c(=O)c2c1cnn2C(C)(C)C,46.37%
2,CCCN(CCC)S(=O)(=O)NC(C)C(=O)N(C)C (stereo not drawn),-7.467%
3,C[C@@H]1CN(C(=O)C2(N3CCCCC3)Cc3ccccc3C2)C[C@H](C)O1,1.52%
4,Cc1cnn(CC2CN(c3cnc4ccccc4n3)CCO2)c1 (stereo not drawn),-7.583%
5,COCC(=O)N1CCc2nc(-c3cnccn3)nc(O)c2C1,104.8%
6,Cn1ccnc1CN1C(=O)CO[C@H]2CN(CCCc3ccccc3)C[C@H]21,-23.58%
7,Cc1cc(CN(Cc2cccs2)CC2CCCO2)no1 (stereo not drawn),-7.251%
8,COC(=O)N1CCCN(C(=O)c2cccc3cccnc23)CC1,-4.967%
9,Cc1nc(NC2CCN(S(=O)(=O)c3ccccc3)CC2)[nH]c(=O)c1C,93.81%
10,Cc1ccc(CN2CC[C@H]3O[C@@H](C(=O)N4CCCO4)CC[C@H]32)s1.O=C(O)C(F)(F)F,-7.276%
11,COc1cccc(N2CC3(CCN(c4ccc(C)nn4)C3)CC2=O)c1 (stereo not drawn),3.863%
12,CN(Cc1ccco1)Cc1ccccc1CNC(=O)c1csnn1,-8.686%
13,O=C(O)C(F)(F)F.O=S(=O)(C1CC1)N1CCC2(CCN(Cc3nccs3)CC2)CC1,-4.722%
14,CCN(CC1CCCO1)C(=O)Nc1cc(OC)c(OC)cc1C (stereo not drawn),1.885%
15,N#Cc1ccccc1N1CCCN(CC(=O)Nc2ccccc2Cl)CC1,11.85%
16,O=C(N[C@@H]1CN(Cc2cccc(F)c2)C[C@H]1O)c1cscn1,114.1%
17,N#Cc1cccc(NC2CC(=O)N(CCCc3ccccc3)C2)n1 (stereo not drawn),-4.151%
18,COc1cc2ncn(CC(=O)NCCCN(C)C)c(=O)c2cc1OC,7.86%
19,CC(C)NC(=O)N1C[C@H]2C[C@H](C(=O)NCc3ccccc3)[C@@H](C1)O2,-9.895%
20,Cc1ccc2nc(C(=O)N3CC(n4nc(C)cc4C)C3)cn2c1,-3.622%
21,Cc1ccc(CN2CCC3(CCCC(=O)N3)CC2)s1.O=C(O)C(F)(F)F,-45.29%
22,CCOc1ccc(NC(=O)c2cc(C)c(C)o2)cc1CO,-26.64%
23,O=C(CO)N1CC2(CCN(c3ccccc3)C2)C1,-2.652%
24,Cc1cc(C(=O)N2CCC(n3cc(CO)nn3)CC2)ccc1F,2.644%
25,Cc1ccccc1CS(=O)(=O)c1nnc(N2CCOCC2)s1,-8.396%

row,Compound,Percent Effect
1,CSc1nccn1-c1cccc(C(=O)NCCN2CCS(=O)(=O)CC2)c1,100.7%
2,CN(CC1=CCCN(CCc2ccccn2)C1)C(=O)c1ccco1,0.7414%
3,O=C(NCCn1cccc1)C(c1ccccc1)N1CCCC1 (stereo not drawn),123.6%
4,O=C(NCc1ccccc1CO)Nc1ccc2c(c1)CCO2,11.78%
5,CCC[C@H]1CN(CCS(C)(=O)=O)C[C@@H]1NC(=O)c1ccccc1F,-18.99%
6,COc1ccc([C@@H]2C[C@H](NC(C)=O)C[C@H](CCc3ccccc3)O2)cn1,7.698%
7,N#Cc1ccc(C(=O)N2CCC3(CC2)C(=O)Nc2ccccc23)cn1,-3.857%
8,CCOCC1CC2(CCN(C(=O)CC3=CCCCC3)CC2)CO1 (stereo not drawn),-15.26%
9,CN(C)Cc1n[nH]c2c1CCN(Cc1cccs1)C2.O=C(O)C(F)(F)F.O=C(O)C(F)(F)F,-7.744%
10,Cc1cc(C(=O)N2C[C@H]3CCC[C@@]3(CO)C2)c2ccc(F)cc2n1,-33.96%
11,CCS(=O)(=O)CCN(CC1CCCO1)C1CCCC1 (stereo not drawn),-6.431%
12,CCC(SC)C(=O)N1CCC(n2ccnn2)CC1 (stereo not drawn),9.459%
13,O=S(=O)(c1cc(F)ccc1F)N1CCCC1c1ccncc1 (stereo not drawn),90.37%
14,CN(Cc1ccccc1)C1(C(=O)NC(C)(C)CO)Cc2ccccc2C1,8.937%
15,CN1CC(=O)N(c2ccccc2)CC12CCN(Cc1nccs1)C2.O=C(O)C(F)(F)F.O=C(O)C(F)(F)F (stereo not drawn),-23.26%
16,COc1ncccc1CNC(=O)c1c[nH]c(=O)c(Br)c1,-2.261%
17,CCS(=O)(=O)CC(=O)NC1(c2ccc(Cl)c(Cl)c2)CC1,-4.937%
18,Cc1cnc(C(=O)N2CCCCC2c2ccc(CN(C)C)cc2)cn1 (stereo not drawn),6.216%
19,O=C(O)C1c2nc[nH]c2CCN1Cc1ccc(-c2ccccc2)s1 (stereo not drawn),-13.4%
20,O=C(c1cc2c(s1)CCOC2)N1CCCC1Cn1cccn1 (stereo not drawn),107.9%
21,O=C1C[C@H]2CC[C@@H](CN1)N2C(=O)CCc1ccsc1,104.7%
22,COCCOC1CCN(C(C(=O)O)c2ccc(F)c(Cl)c2)CC1 (stereo not drawn),111%
23,Cc1cccc(C(=O)N2CCN(S(C)(=O)=O)[C@@H](C)C2)c1C,-0.07044%
